# “And” between values parts separate entries of the source, which are not always exact repeats. Equal entries are not always repeated. The campaign covered roughly 5,500 compounds. About 2,000 (36%) were called active. About 18% were inconclusive and are not listed. The list shows a part of the results. Unmarked numbers belong to inactive results. Rule as the data show it: active = normalized growth mostly below about 0.91 (no sharp cut-off); inconclusive = no clear call, values can overlap the other calls; inactive = mostly above about 0.92.
# Test: chemical genetic growth profiling, strain panel (AID 1159580);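 also: tested at 20 µM; growth read once vehicle control cultures reached saturation at 30 °C; 1 = growth at the plate median or of vehicle wells; lower values mean less growth of the strain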
# Settings: S. cerevisiae deletion strains, growth OD
compound,measurement,setting,value
O=C1C=C(O)c2ccccc2C1=O,normalized growth,"locus YAL013W, strain DEP1, stronger effect = lower value",0.969
same,normalized growth,"locus YAL021C, strain ccr4, stronger effect = lower value",0.905 (active)
same,normalized growth,"locus YAL026C, strain drs2, stronger effect = lower value",0.938
same,normalized growth,"locus YAL030W, strain snc1, stronger effect = lower value",0.959
same,normalized growth,"locus YBL061C, strain skt5, stronger effect = lower value",0.956
same,normalized growth,"locus YBR009C, strain hhf1, stronger effect = lower value",0.948
same,normalized growth,"locus YBR021W, strain FUR4, stronger effect = lower value",1.05
same,normalized growth,"locus YBR023C, strain chs3, stronger effect = lower value",0.95
same,normalized growth,"locus YBR171W, strain sec66, stronger effect = lower value",0.952
same,normalized growth,"locus YBR229C, strain ROT2, stronger effect = lower value",0.979
same,normalized growth,"locus YBR231C, strain swc5, stronger effect = lower value",0.932
same,normalized growth,"locus YBR279W, strain paf1, stronger effect = lower value",0.953
same,normalized growth,"locus YCL011C, strain gbp2, stronger effect = lower value",0.925
same,normalized growth,"locus YCL016C, strain dcc1, stronger effect = lower value",0.95
same,normalized growth,"locus YCL029C, strain bik1, stronger effect = lower value",0.971
same,normalized growth,"locus YCL061C, strain MRC1, stronger effect = lower value",0.93
same,normalized growth,"locus YCL069W, strain vba3, stronger effect = lower value",0.963
same,normalized growth,"locus YCR088W, strain abp1, stronger effect = lower value",0.934
same,normalized growth,"locus YDL005C, strain med2, stronger effect = lower value",0.947
same,normalized growth,"locus YDL035C, strain GPR1, stronger effect = lower value",1.01
same,normalized growth,"locus YDL040C, strain nat1, stronger effect = lower value",0.966
same,normalized growth,"locus YDL074C, strain BRE1, stronger effect = lower value",1.03
same,normalized growth,"locus YDL101C, strain DUN1, stronger effect = lower value",0.971
same,normalized growth,"locus YDL134C, strain PPH21, stronger effect = lower value",0.968
same,normalized growth,"locus YDL185W, strain tfp1, stronger effect = lower value",0.907
same,normalized growth,"locus YDL192W, strain arf1, stronger effect = lower value",0.958
same,normalized growth,"locus YDR001C, strain nth1, stronger effect = lower value",0.944
same,normalized growth,"locus YDR069C, strain doa4, stronger effect = lower value",0.912
same,normalized growth,"locus YDR101C, strain arx1, stronger effect = lower value",0.978
same,normalized growth,"locus YDR137W, strain rgp1, stronger effect = lower value",0.683 (active)
same,normalized growth,"locus YDR150W, strain NUM1, stronger effect = lower value",0.972
same,normalized growth,"locus YDR159W, strain sac3, stronger effect = lower value",0.802 (active)
same,normalized growth,"locus YDR162C, strain NBP2, stronger effect = lower value",0.882
same,normalized growth,"locus YDR195W, strain ref2",0.995
same,normalized growth,"locus YDR297W, strain sur2, stronger effect = lower value",0.931
same,normalized growth,"locus YDR318W, strain mcm21, stronger effect = lower value",0.928
same,normalized growth,"locus YDR334W, strain swr1, stronger effect = lower value",0.884 (active)
same,normalized growth,"locus YDR335W, strain msn5, stronger effect = lower value",0.94
same,normalized growth,"locus YDR388W, stronger effect = lower value",0.966
same,normalized growth,"locus YDR392W, strain spt3, stronger effect = lower value",0.796
same,normalized growth,"locus YDR502C, strain sam2, stronger effect = lower value",0.941
same,normalized growth,"locus YEL003W, strain gim4, stronger effect = lower value",0.925
same,normalized growth,"locus YEL037C, strain rad23, stronger effect = lower value",0.944
same,normalized growth,"locus YEL061C, strain CIN8 (second series), stronger effect = lower value",0.948
same,normalized growth,"locus YEL061C, strain CIN8, stronger effect = lower value",0.966
same,normalized growth,"locus YER015W, strain faa2, stronger effect = lower value",0.94
same,normalized growth,"locus YER016W, strain bim1, stronger effect = lower value",0.957
same,normalized growth,"locus YER110C, stronger effect = lower value",0.955
same,normalized growth,"locus YER111C, strain swi4, stronger effect = lower value",0.965
same,normalized growth,"locus YER155C, strain BEM2 (second series), stronger effect = lower value",0.954
same,normalized growth,"locus YER155C, strain BEM2, stronger effect = lower value",0.957
same,normalized growth,"locus YER167W, strain BCK2, stronger effect = lower value",0.98
same,normalized growth,"locus YFR010W, strain ubp6, stronger effect = lower value",0.896 (active)
same,normalized growth,"locus YGL078C, strain dbp3, stronger effect = lower value",1.01
same,normalized growth,"locus YGL086W, strain mad1, stronger effect = lower value",0.976
same,normalized growth,"locus YGL167C, strain pmr1, stronger effect = lower value",0.948
same,normalized growth,"locus YGL173C, strain kem1, stronger effect = lower value",0.942
same,normalized growth,"locus YGL227W, strain vid30, stronger effect = lower value",0.977
same,normalized growth,"locus YGL240W, strain doc1, stronger effect = lower value",0.89
same,normalized growth,"locus YGL248W, strain PDE1, stronger effect = lower value",0.966
same,normalized growth,"locus YGL253W, strain hxk2, stronger effect = lower value",0.924
same,normalized growth,"locus YGR078C, strain PAC10, stronger effect = lower value",0.963
same,normalized growth,"locus YGR135W, strain pre9, stronger effect = lower value",0.973
same,normalized growth,"locus YGR252W, strain gcn5, stronger effect = lower value",1.03
same,normalized growth,"locus YHR013C, strain ard1, stronger effect = lower value",0.963
same,normalized growth,"locus YHR027C, strain rpn1, stronger effect = lower value",0.935
same,normalized growth,"locus YHR030C, strain SLT2, stronger effect = lower value",0.963 and 0.867
same,normalized growth,"locus YHR079C, strain IRE1 (second series), stronger effect = lower value",0.981
same,normalized growth,"locus YHR079C, strain IRE1, stronger effect = lower value",0.774 (active)
same,normalized growth,"locus YHR094C, strain hxt1, stronger effect = lower value",1
same,normalized growth,"locus YHR129C, strain ARP1, stronger effect = lower value",0.988
same,normalized growth,"locus YHR142W, strain chs7, stronger effect = lower value",0.93
same,normalized growth,"locus YHR200W, strain rpn10, stronger effect = lower value",0.962
same,normalized growth,"locus YIL066C, strain RNR3, stronger effect = lower value",0.972
same,normalized growth,"locus YIL073C, strain SPO22, stronger effect = lower value",0.992
same,normalized growth,"locus YIL125W, strain kgd1, stronger effect = lower value",0.962
same,normalized growth,"locus YIR030C, strain dcg1, stronger effect = lower value",0.972
same,normalized growth,"locus YJL092W, strain hpr5, stronger effect = lower value",0.934
same,normalized growth,"locus YJL095W, strain BCK1 (second series), stronger effect = lower value",0.931
same,normalized growth,"locus YJL095W, strain BCK1, stronger effect = lower value",0.949 and 0.923
same,normalized growth,"locus YJL115W, strain asf1, stronger effect = lower value",0.938
same,normalized growth,"locus YJL129C, strain trk1, stronger effect = lower value",0.967
same,normalized growth,"locus YJL134W, strain LCB3, stronger effect = lower value",0.967
same,normalized growth,"locus YJL154C, strain vps35, stronger effect = lower value",0.933
same,normalized growth,"locus YJL164C, strain tpk1, stronger effect = lower value",0.913 (active)
same,normalized growth,"locus YJL166W, strain qcr8, stronger effect = lower value",0.92
same,normalized growth,"locus YJL168C, strain set2, stronger effect = lower value",0.955
same,normalized growth,"locus YJL187C, strain SWE1 (second series), stronger effect = lower value",0.957
same,normalized growth,"locus YJL187C, strain SWE1, stronger effect = lower value",0.946

# — PubChem BioAssay AID1159580 (chemical genetic matrix, 2015)
